Assay outcomes (PubChem)
Sfp inh: inhibitors of Bacillus subtilis Sfp phosphopantetheinyl transferase. 310,000 tested, 3.5% active. Biochemical Sfp PPTase activity, qHTS. Q9F4F7. AID 1490. Potency, µM, most hits filed as inhibitors;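 note: the enzyme is Sfp with the accession as filed and its product quenches rhodamine fluorescence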
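Compounds were incubated with enzyme (final 15 nM) for 15 min at room temperature before substrate addition started the reaction. Fluorescence at 525 nm excitation, 598 nm emission was recorded immediately and after 30 minutes.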
RORgamma inh: inhibitors of mouse ROR gamma transcriptional activity | 310,000 tested, 5.4% active | P51450 | Potency, µM (top dose mostly 53.6 µM), actives largely listed as inhibitors | Drosophila S2 Gal4-RORgamma UAS-luciferase reporter, 20 h | AID 2551; note: nearly all actives have a fitted effect of over 60% in size
Target sequence (P51450 whole entry, looked up, the tested form may be a part): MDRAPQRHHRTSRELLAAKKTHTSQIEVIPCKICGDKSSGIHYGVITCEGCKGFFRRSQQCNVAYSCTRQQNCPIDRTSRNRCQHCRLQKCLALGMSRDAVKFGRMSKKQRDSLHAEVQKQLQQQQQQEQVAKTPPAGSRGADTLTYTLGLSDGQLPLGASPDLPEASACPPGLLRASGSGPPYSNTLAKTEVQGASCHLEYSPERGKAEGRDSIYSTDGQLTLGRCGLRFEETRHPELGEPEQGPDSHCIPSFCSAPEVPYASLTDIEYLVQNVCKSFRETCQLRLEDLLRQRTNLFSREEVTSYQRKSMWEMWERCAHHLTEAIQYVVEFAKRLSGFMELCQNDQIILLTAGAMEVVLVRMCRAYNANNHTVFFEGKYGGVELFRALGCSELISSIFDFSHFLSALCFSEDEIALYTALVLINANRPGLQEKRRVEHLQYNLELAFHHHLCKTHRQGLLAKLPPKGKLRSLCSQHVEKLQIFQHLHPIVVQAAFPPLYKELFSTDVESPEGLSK
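Luminescence from a UAS-regulated Photinus luciferase reporter in stably transfected Drosophila Schneider cells is measured; decreased signal marks ROR gamma inhibition. Fusion expression is induced by 700 uM copper sulfate for 20 hr.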
ALDH1A1 inh: ALDH1A1 (human) enzyme inhibition; 220,000 tested, 7.3% active; Purified ALDH1A1, NADH fluorescence, propionaldehyde substrate; AID 1030; Potency, µM (top dose mostly 75.3 µM), hits mostly inhibitors; P00352; active = well fitted inhibition curve with a large enough effect, not every such curve was filed as active; inconclusive = small, poorly fitted or top-dose-only effect, or another doubt; inactive = no such curve, though single readings can be large or run the other way
VP16 counter: inhibits Gal4-VP16 luciferase reporter, ROR gamma counter-screen; Drosophila S2 Gal4-VP16 UAS-luciferase, luminescence, 20 h; Potency, µM (highest dose often 53.6 µM), actives largely listed as inhibitors; 310,000 tested, 3.5% active;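 note: Gal4-VP16 expression switched on by copper sulfate through the metallothionein promoter; nearly all actives have a fitted effect of over 50% in size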
PLK1 PBD inh: blocks phosphopeptide binding to human PLK1 polo-box domain; P53350; AID 720504; Plk1 PBD binding of FITC phosphopeptide, fluorescence polarization; 360,000 tested, 2.8% active; Potency, µM, most hits filed as inhibitors; note: series mostly up to about 57 µM; nearly all actives have a fitted effect of over 65% in size
Each line names hits and unclear results; the compound was inactive in the other large screens; ! = not active in a repeat. Hits are enriched below; roughly 12% of the tested compounds scored in any of these assays. Unless noted, calls come from the whole dose curve; as a rule, active = well fitted curve in the direction sought with a large enough effect; inconclusive = small, poorly fitted or top-dose-only effect, or another doubt; inactive = no such curve, though single readings can be large; an effect the other way counts as inactive or inconclusive.

COc1ccccc1-c1nnc(SCC(=O)Nc2ccc(Cl)cc2Cl)o1	none
CN(C)c1nc(-c2ccccc2)nc(-c2ccc(Cl)cc2)c1C#N	none
CC(=O)OCC(NC(=O)C(CCCCNC(=O)OCc1ccccc1)NC(=O)OC(C)(C)C)C1OC(n2cc(C)c(=O)[nH]c2=O)C(OC(C)=O)C1OC(C)=O (configuration not stated)	none (no result: ALDH1A1 inh, PLK1 PBD inh)
CCNC(=S)NNC(=O)c1cc(-c2ccc(OCC)cc2)nc2ccccc12	ALDH1A1 inh inconclusive
O=C(CSc1nc2ccccc2s1)N/N=C/c1ccco1	ALDH1A1 inh 20µM
Cc1cc(OCC(=O)N2CCc3ccccc3C2)c(C)cc1Br	RORgamma inh inconclusive, PLK1 PBD inh 18.9µM (no result: ALDH1A1 inh)
O=C(CCS(=O)(=O)c1cccc2nonc12)N1CCCc2ccccc21	ALDH1A1 inh 11µM
CC(C)(C)OC(=O)C[C@@H]1C/C=C\C[C@H](CC(=O)N[C@@H](CO)Cc2ccccc2)C(=O)N[C@H](C(C)(C)C)COC1=O	none (no result: Sfp inh, RORgamma inh, ALDH1A1 inh, VP16 counter)
COc1ccc(N(C(=O)CCl)C(C(=O)NCCc2ccccc2)c2cccs2)cc1Cl (configuration not stated)	RORgamma inh 11µM
Cc1ccc(-c2noc(CCC(=O)Nc3ccc4c(c3)OCO4)n2)cc1	ALDH1A1 inh inconclusive, VP16 counter inconclusive, PLK1 PBD inh inconclusive
CCCN1C2=C(C(=O)CC(C)(C)C2)C(c2ccc(F)cc2)C2=C1c1ccccc1C2=O (configuration not stated)	ALDH1A1 inh inconclusive, PLK1 PBD inh 12µM
CN(Cc1ccccc1)C(=O)[C@@H]1CCCN1	none (no result: Sfp inh, RORgamma inh, ALDH1A1 inh, VP16 counter)
O=C1/C(=C\c2cccc(O)c2)SC(=S)N1Cc1ccccc1	none (no result: ALDH1A1 inh)
O=C(/C=C/[C@H]1O[C@@H](n2ccc(=O)[nH]c2=O)[C@H](O)[C@@H]1O)NCCN1CCOCC1	none (no result: Sfp inh, RORgamma inh, ALDH1A1 inh, VP16 counter)
O=C(Cc1ccccc1[N+](=O)[O-])OCN1C(=O)c2ccccc2C1=O	none (no result: ALDH1A1 inh)
O=C(/C=C/c1ccccc1)N1CCOCC1	none (no result: ALDH1A1 inh)
COC(=O)C1=C(C(=O)OC)[C@@H]2Nc3ccccc3[C@@]23C[C@@H](C(=O)OC)N(S(=O)(=O)c2ccc(Br)cc2)C3=N1	none (no result: RORgamma inh, VP16 counter, PLK1 PBD inh)
O=C1NC[C@H](CCCCN2CCN(Cc3ccccc3)C(=O)C2=O)N(CCC2CCCCC2)C1=O	none (no result: Sfp inh, RORgamma inh, ALDH1A1 inh, VP16 counter)
COc1cc2[nH]c(Cl)c([N+](=O)[O-])c2cc1OC	Sfp inh 89µM (no result: ALDH1A1 inh)
CC1CCCCN1C(=O)CSc1nc(-c2ccccc2)cn1N (configuration not stated)	ALDH1A1 inh inconclusive, PLK1 PBD inh 24µM
COc1ccc(OC)c(-c2ccc(C(=O)O)o2)c1	ALDH1A1 inh inconclusive (no result: PLK1 PBD inh)
Cc1c(O)nc(SC2CC(=O)N(c3ccccc3)C2=O)[nH]c1=O (configuration not stated)	Sfp inh 79µM, ALDH1A1 inh inconclusive
COC(=O)c1cc(-c2ccc(Br)cc2)on1	none
Cc1ccccc1OCCC(=O)Nc1ccc(S(=O)(=O)N2CCCC2)cc1	none (no result: Sfp inh, RORgamma inh, ALDH1A1 inh, VP16 counter)
Cn1c(=O)c2c(nc(CN3CCN(C(=O)c4ccco4)CC3)n2Cc2ccccc2F)n(C)c1=O	ALDH1A1 inh 13µM
CC(C)CC(=O)NC(=S)Nc1ccc(N2CCCC2)c(Cl)c1	RORgamma inh 0.4µM, VP16 counter 2.8µM (no result: ALDH1A1 inh)
C[C@@H](NC(=O)c1nc[nH]c1C(=O)NCC(=O)OC(C)(C)C)c1ccccc1	RORgamma inh 10µM, VP16 counter inconclusive (no result: ALDH1A1 inh)
Cc1ccc(C2CC(=O)c3cnc(N4CCN(c5ccccc5)CC4)nc3C2)cc1 (configuration not stated)	none
Nc1cccc2c1C(=O)N(C(=O)c1ccco1)C2=O	none
COCCNC(=O)CSc1nc(-c2ccccc2)c(-c2ccccc2)o1	ALDH1A1 inh inconclusive
O=C(NCc1ccccn1)/C(=C/c1ccco1)NC(=O)c1ccccc1	Sfp inh 79.4µM
O=C(C=Cc1cccs1)c1ccccc1	none (no result: Sfp inh, RORgamma inh, ALDH1A1 inh, VP16 counter)
Cc1ccc(C(c2nnnn2Cc2cccs2)N2CCN(Cc3ccc4c(c3)OCO4)CC2)cc1 (configuration not stated)	ALDH1A1 inh 10µM
CCSC1(SCC)N=C(N)C2(C#N)C(c3ccc(F)cc3)C12C#N (configuration not stated)	RORgamma inh inconclusive, VP16 counter inconclusive, PLK1 PBD inh 9.5µM
CC(C)C(=O)NC(c1cccc([N+](=O)[O-])c1)c1ccc2cccnc2c1O (configuration not stated)	RORgamma inh 2.8µM, VP16 counter 2.5µM (no result: ALDH1A1 inh)
O=C1O[C@@H]([C@@H](O)CO)[C@@H](O)[C@H]1O	none (no result: PLK1 PBD inh)
O=C(Nc1ccc2c(c1)Cc1ccccc1-2)[C@@H]1[C@H](C(=O)O)[C@]2(Cl)C(Cl)=C(Cl)[C@@]1(Cl)C2(Cl)Cl	none (no result: Sfp inh, RORgamma inh, VP16 counter, PLK1 PBD inh)
COC1=CC(=O)OC(c2ccccc2C(F)(F)F)C1 (configuration not stated)	none (no result: Sfp inh, RORgamma inh, ALDH1A1 inh, VP16 counter)
CCSc1nnc(NC(=O)C(C(F)(F)F)C(F)(F)F)s1	ALDH1A1 inh 18µM, PLK1 PBD inh 13µM
CCOc1ccccc1NC(=O)CCS(=O)(=O)c1cccc2nonc12	ALDH1A1 inh inconclusive
CC(C)NC(=O)N(C)C[C@H]1Oc2c(NC(=O)Cc3ccccc3)cccc2C(=O)N([C@H](C)CO)C[C@@H]1C	PLK1 PBD inh 27µM (no result: Sfp inh, RORgamma inh, ALDH1A1 inh, VP16 counter)
Cc1nc2ccccn2c(=O)c1NC(=O)c1ccc2c(c1)OCO2	none (no result: Sfp inh, RORgamma inh, ALDH1A1 inh, VP16 counter)
O=C(CSc1nc(-c2ccccc2)nc2c1Cc1ccccc1O2)Nc1ccccc1	none (no result: PLK1 PBD inh)
Cc1cc2ccccc2n1CCNC(=O)C1CC1	none (no result: ALDH1A1 inh)
NC(=O)C1CCN(C(=O)c2ccc(Cl)c(NC(=O)c3cccs3)c2)CC1	none (no result: Sfp inh, RORgamma inh, ALDH1A1 inh, VP16 counter)
COc1ccc(CC(=O)NC(=S)Nc2cccc(C)c2)cc1	none (no result: Sfp inh, RORgamma inh, ALDH1A1 inh, VP16 counter)
CNC(=O)c1cc2cccc(OC)c2oc1=O	none
COCc1cc(C)nc(SCc2ccc(F)cc2)c1C#N	PLK1 PBD inh 23.8µM (no result: ALDH1A1 inh)
O=C(O)CSc1cccc2cccnc12	Sfp inh 56µM, RORgamma inh inconclusive, ALDH1A1 inh inconclusive
CCOc1ccc(NC(=O)CSc2nnc(-c3ccccc3Cl)n2Cc2ccco2)cc1	RORgamma inh inconclusive, ALDH1A1 inh 14µM
Cc1ccccc1Nc1nc(CSc2nnnn2-c2ccccc2)cs1	Sfp inh 44.7µM, RORgamma inh inconclusive, ALDH1A1 inh 7.94µM, PLK1 PBD inh inconclusive
CC(=O)N(C)C[C@@H]1Oc2ncc(Br)cc2C(=O)N([C@H](C)CO)C[C@@H]1C	none (no result: Sfp inh, RORgamma inh, ALDH1A1 inh, VP16 counter)
Cc1nnc(NC(=O)C2CCN(c3nnnn3-c3ccccc3)CC2)s1	ALDH1A1 inh 20µM
Cc1ccc(Cn2nnc3c(=O)[nH]c(C(=O)NCc4ccco4)nc32)cc1	none
CCCOC(=O)c1ccc(OCC(O)Cn2c(C)nc3ccccc32)cc1 (configuration not stated)	RORgamma inh inconclusive, ALDH1A1 inh inconclusive, VP16 counter 3.2µM
CCC(C)C1NC(=S)N(Cc2ccccc2)C1=O (configuration not stated)	RORgamma inh 10µM, ALDH1A1 inh inconclusive, VP16 counter inconclusive
COc1ccc(C(=O)/C=C/c2ccc(OC)c(Cn3nnc4ccccc43)c2)cc1	ALDH1A1 inh 11µM
COc1cc2nc(=S)n3[nH]c(COc4ccccc4C)nc3c2cc1OC	RORgamma inh 0.2µM, ALDH1A1 inh inconclusive, VP16 counter 0.4µM
CCOc1cccc(N2C(=O)CC(NNC(=O)c3ccc(Br)o3)C2=O)c1 (configuration not stated)	ALDH1A1 inh 11µM
Nc1ccc2ccccc2c1C(=O)c1ccccc1	none (no result: Sfp inh, RORgamma inh, ALDH1A1 inh, VP16 counter)
